Measurements from PubChem BioAssay (NCATS).
Results filed as inconclusive are left out. Active and inactive are the calls of the source. Calls come from the whole dose curve; as a rule, active = well fitted curve in the direction sought with a large enough effect; inconclusive = small, poorly fitted or top-dose-only effect, or another doubt; inactive = no such curve, though single readings can be large; an effect the other way counts as inactive or inconclusive.

How the values were obtained:
[1] = MultiTox-Fluor Cytotoxicity Assay - LYMP1-001 - Dead Cells (AID 946)
In short: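 In this qHTS, 15 uM tetraoctylammonium bromide defined 100% and DMSO defined basal activity. Lymphoblastoid cells (LYMP1-001, 2500 per well) received compound for 16 hr at 37 C before a fluorogenic dead-cell substrate readout at 485/520 nm.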

[2] = MultiTox-Fluor Cytotoxicity Assay - LYMP1-001 - Live Cells (AID 947)
[3] = Cell Viability - LYMP1-002 - Assay at 16 hr (AID 948)
In short: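 LYMP1-002 human lymphoblastoid cells, 2500/well, were treated with compounds for 16 hr at 37 C in complete medium. Viability was read as intracellular ATP by CellTiter-Glo luminescence, and AC50 was derived from a Hill fit to concentration-response data.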

[4] = MultiTox-Fluor Cytotoxicity Assay - LYMP1-002 - Live Cells (AID 955)
In short: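 Human lymphoblastoid LYMP1-002 cells, 2500/well in complete medium, rested 5 hr at 37 C, then exposed to compounds for 16 hr at 37 C. Live-cell protease cleavage of GF-AFC read by fluorescence (Ex/Em 405/510) after 60 min at room temperature; AC50 from Hill fits.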

[5] = MultiTox-Fluor Cytotoxicity Assay - LYMP1-002 - Dead Cells (AID 960); note: nearly all actives have a fitted effect of over 60% in size
In short: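 Human lymphoblastoid cells (LYMP1-002), 2500/well in complete medium, were exposed to compounds for 16 hr at 37 C. Dead-cell protease activity was read as bis-AAF-R110 fluorescence (Ex/Em 485/520), normalized to DMSO and 15 uM tetraoctylammonium bromide; AC50 from Hill fits.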

[6] = MultiTox-Fluor Cytotoxicity Assay - LYMP1-003 - Dead Cells (AID 961); note: nearly all actives have a fitted effect of over 70% in size
In short: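 Acute toxicity is scored as increased dead-cell protease activity in human lymphoblastoid LYMP1-003 cells after 16 h compound exposure in complete culture medium. Activity is normalized to DMSO basal and 15 uM tetraoctylammonium bromide as full response.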

[7] = MultiTox-Fluor Cytotoxicity Assay - LYMP1-003 - Live Cells (AID 962);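 note: cytotoxic hits lower the live-cell protease signal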
In short: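 LYMP1-003 human lymphoblastoid cells (2500/well) in complete medium were preincubated 5 hr at 37 C, then exposed to compounds for 16 hr at 37 C. Live-cell protease cleavage of GF-AFC read by fluorescence (Ex/Em 405/510); AC50 from Hill fits.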

[8] = Cell Viability - LYMP1-003 - Assay at 24 hr (AID 963)
In short: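 Human lymphoblastoid LYMP1-003 cells (2500/well) were rested 5 hr at 37 C, then exposed to compounds in complete medium for 24 hr at 37 C. Cellular ATP was quantified by CellTiter-Glo luminescence, and AC50 values came from Hill fits of concentration-response data.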

[9] = Cell Viability - LYMP1-003 - Assay at 40 hr (AID 964); note: series mostly up to about 92 µM; nearly all actives have a fitted effect of over 60% in size
In short: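 Human lymphoblastoid LYMP1-003 cells, 2500/well in complete medium, rested 5 hr at 37 C, then exposed to compounds for 40 hr at 37 C. Viability read as intracellular ATP by CellTiter-Glo luminescence; AC50 from Hill fits of concentration-response data.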

[10] = Cell Viability - LYMP2-003 (AID 965);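 note: cells exposed to compounds for 24 h before reading; nearly all actives have a fitted effect of over 50% in size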
In short: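 Human lymphoblastoid LYMP2-003 cells, 2500/well, exposed to compounds for 24 h at 37 C in complete medium. Viability read as intracellular ATP by CellTiter-Glo luminescence; AC50 from Hill-equation fits of qHTS concentration-response data.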

[11] = Cell Viability - LYMP2-004 (AID 966); note: nearly all actives have a fitted effect of over 65% in size
In short: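 Human lymphoblastoid cells (2500/well) in complete medium were treated with compounds for 24 hr at 37 C, then intracellular ATP was measured by CellTiter-Glo luminescence. AC50 values came from Hill-equation fits of concentration-response data.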

[12] = Cell Viability - LYMP2-009 (AID 968); note: series mostly up to about 92 µM; nearly all actives have a fitted effect of over 55% in size
[13] = Cell Viability - LYMP2-013 (AID 970); note: series mostly up to about 92 µM; nearly all actives have a fitted effect of over 55% in size
In short: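 Human lymphoblastoid cells, 2500/well, were preincubated 5 hr at 37 C, then treated with compounds for 24 hr at 37 C in complete medium. Intracellular ATP was read by CellTiter-Glo luminescence; AC50 from Hill-equation fits of concentration-response data.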

[14] = Cell Viability - LYMP2-015 (AID 971); note: nearly all actives have a fitted effect of over 55% in size
In short: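 Human lymphoblastoid cells (2500/well) in complete medium were preincubated 5 hr at 37 C, then compound-treated 24 hr at 37 C. Intracellular ATP was read by CellTiter-Glo luminescence after 30 min at room temperature; AC50 came from Hill-equation concentration-response fits.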

[15] = Cell Viability - LYMP2-017 (AID 972); note: series mostly up to about 92 µM; nearly all actives have a fitted effect of over 55% in size
In short: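 Human lymphoblastoid cells (2500/well) were seeded in complete medium, held 5 hr at 37 C, then exposed to compounds for 24 hr at 37 C. Intracellular ATP was read by CellTiter-Glo luminescence after 30 min at room temperature, with AC50 values from Hill-equation fits.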

[16] = Cell Viability - LYMP2-019 (AID 973); note: nearly all actives have a fitted effect of over 55% in size
In short: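 Human lymphoblastoid cells were seeded at 2500 cells/well, preincubated 5 hr at 37 C, then exposed to compounds for 24 hr at 37 C in complete medium. Intracellular ATP was measured by CellTiter-Glo luminescence; AC50 from Hill fits.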

[17] = Cell Viability - LYMP2-023 (AID 975)
In short: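 Human lymphoblastoid cells (2500/well) were preincubated 5 hr at 37 C, then exposed to compounds for 24 hr at 37 C in complete medium. Cellular ATP was read by CellTiter-Glo luminescence, and AC50 came from Hill-equation fits.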

[18] = Cell Viability - LYMP2-005 (AID 967); note: series mostly up to about 92 µM
In short: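 Human lymphoblastoid LYMP2-005 cells, 2,500 per well in complete medium, rested 5 h at 37C then compound-treated 24 h at 37C. Intracellular ATP read by CellTiter-Glo luminescence after 30 min at room temperature; AC50 from Hill-equation fits of concentration-response data.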

[19] = Cell Viability - LYMP2-011 (AID 969); note: nearly all actives have a fitted effect of over 60% in size
In short: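 Human lymphoblastoid cells (2500/well) were plated in complete medium, preincubated 5 hr at 37 C, then exposed to compounds for 24 hr at 37 C. Intracellular ATP was read by CellTiter-Glo luminescence, and AC50 came from Hill-equation concentration-response fits.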

[20] = Cell Viability - LYMP2-021 (AID 974)
In short: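 Human lymphoblastoid cells (2500/well) were preincubated 5 hr at 37 C, then exposed to compounds for 24 hr at 37 C in complete medium. Intracellular ATP was read by CellTiter-Glo luminescence; AC50 came from Hill-equation fits of concentration-response data.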

Measured: Potency

Cc1ccc2oc(=O)ccc2c1
inactive: [1] | [2] | [3] | [4] | [5] | [6] | [7] | [8] | [9] | [10] | [11] | [12] | [13] | [14] | [15] | [16] | [17]

C=CCn1c(=O)n(CC=C)c(=O)n(CC=C)c1=O
inactive: [1] | [2] | [3] | [4] | [5] | [6] | [7] | [9] | [10] | [11] | [18] | [12] | [19] | [13] | [14] | [15] | [16] | [17]

COC(=O)CC#N
inactive: [1] | [2] | [3] | [4] | [5] | [6] | [7] | [8] | [9] | [10] | [18] | [12] | [19] | [13] | [14] | [15] | [16] | [20] | [17]

CCC=O
inactive: [1] | [2] | [3] | [4] | [5] | [6] | [7] | [8] | [9] | [10] | [11] | [18] | [12] | [13] | [14] | [16] | [17]

c1ccc2c(c1)ccc1ncccc12
inactive: [1] | [2] | [3] | [4] | [6] | [7] | [8] | [9] | [10] | [11] | [18] | [12] | [19] | [13] | [14] | [15] | [16] | [20] | [17]

Nc1cc(Cl)c(N)c(Cl)c1
inactive: [1] | [2] | [3] | [4] | [6] | [7] | [8] | [9] | [10] | [11] | [18] | [12] | [19] | [13] | [14] | [15] | [16] | [20] | [17]

C=C(C)C(=O)OCC(C)C
inactive: [1] | [2] | [3] | [5] | [6] | [7] | [8] | [9] | [10] | [11] | [18] | [12] | [19] | [13] | [14] | [15] | [16] | [20] | [17]

OC1CCCC1
inactive: [1] | [2] | [3] | [4] | [6] | [7] | [8] | [9] | [10] | [11] | [12] | [19] | [13] | [14] | [15] | [16] | [20] | [17]
